Data taken from PubChem BioAssay (NCATS).
Values joined by “and” are separate entries in the source; they are usually repeats but may differ in a detail not shown here. Equal values may be shown once. Inconclusive results are not listed. A call without a number means that no potency is given here. Some compounds were tested as several samples or in several runs, with calls that do not always agree. Active and inactive are the calls of the source. Unless noted, calls come from the whole dose curve; as a rule, active = well fitted curve in the direction sought with a large enough effect; inconclusive = small, poorly fitted or top-dose-only effect, or another doubt; inactive = no such curve, though single readings can be large; an effect the other way counts as inactive or inconclusive.

How the values were obtained:
[1] = P-glycoprotein substrates identified in KB-8-5-11 adenocarcinoma cell line, qHTS therapeutic library screen (AID 1346987); note: nearly all actives have a fitted effect of over 65% in size; note: potency is the fitted concentration of half-maximal effect
Procedure, shortened: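 Compounds are pinned in dose-response onto KB-8-5-11 cells (500 cells/well, colchicine-free medium) and left 72 h at 37 degree C. CellTiter-Glo luminescence then yields AC50 values.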

[2] = target: Atrial natriuretic peptide receptor 1 (Homo sapiens) (UniProt P16066); assay: Natriuretic polypeptide receptor (hNpr1) antagonism - Pilot screen (AID 1347049; calls by dose curve;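 note: agonist-evoked cGMP luminescence read 20 min after hNppA addition; series mostly up to about 58 µM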)
Chain of Atrial natriuretic peptide receptor 1 (Homo sapiens) (P16066 whole entry, looked up): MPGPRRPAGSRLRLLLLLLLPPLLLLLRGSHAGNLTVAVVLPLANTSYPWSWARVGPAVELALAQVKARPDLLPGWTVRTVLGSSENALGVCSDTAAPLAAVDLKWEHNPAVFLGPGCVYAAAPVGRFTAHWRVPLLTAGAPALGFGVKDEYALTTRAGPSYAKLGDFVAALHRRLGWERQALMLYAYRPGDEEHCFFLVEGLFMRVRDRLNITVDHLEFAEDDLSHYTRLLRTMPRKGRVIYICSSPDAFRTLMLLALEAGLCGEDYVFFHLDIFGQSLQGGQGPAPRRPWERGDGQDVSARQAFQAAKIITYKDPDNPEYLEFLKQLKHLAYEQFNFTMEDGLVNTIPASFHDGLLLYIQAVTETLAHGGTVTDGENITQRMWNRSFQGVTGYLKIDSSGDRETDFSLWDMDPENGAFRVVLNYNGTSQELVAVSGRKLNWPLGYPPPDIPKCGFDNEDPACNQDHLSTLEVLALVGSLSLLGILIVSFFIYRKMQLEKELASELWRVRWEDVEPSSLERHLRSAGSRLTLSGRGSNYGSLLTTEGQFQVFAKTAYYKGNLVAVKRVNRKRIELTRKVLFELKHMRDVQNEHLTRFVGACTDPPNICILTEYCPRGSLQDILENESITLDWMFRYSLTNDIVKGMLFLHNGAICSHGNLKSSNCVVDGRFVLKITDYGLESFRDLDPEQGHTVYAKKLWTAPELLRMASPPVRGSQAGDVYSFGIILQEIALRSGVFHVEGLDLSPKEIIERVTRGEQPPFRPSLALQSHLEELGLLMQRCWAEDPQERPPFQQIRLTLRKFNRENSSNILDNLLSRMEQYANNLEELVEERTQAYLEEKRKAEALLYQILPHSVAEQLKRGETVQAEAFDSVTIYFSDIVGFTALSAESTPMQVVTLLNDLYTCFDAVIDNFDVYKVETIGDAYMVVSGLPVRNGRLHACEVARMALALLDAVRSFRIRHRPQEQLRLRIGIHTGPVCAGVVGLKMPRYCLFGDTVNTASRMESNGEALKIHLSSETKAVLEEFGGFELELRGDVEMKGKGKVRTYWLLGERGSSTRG
Procedure, shortened: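 cGMP-sensor HEK293/hNpr1 cells, 1500/well, plated overnight at 37C. 2% GloSensor reagent, 2 h RT. Compound (23 nL pin transfer) 30 min RT, baseline luminescence pre-read. 0.1 nM hNppA, 20 min RT, post-read.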

[3] = target: Atrial natriuretic peptide receptor 2 (Homo sapiens) (UniProt P20594); assay: Natriuretic polypeptide receptor (hNpr2) antagonism - Pilot subtype selectivity assay (AID 1347050; calls by dose curve)
Chain of Atrial natriuretic peptide receptor 2 (Homo sapiens) (P20594 whole entry, looked up): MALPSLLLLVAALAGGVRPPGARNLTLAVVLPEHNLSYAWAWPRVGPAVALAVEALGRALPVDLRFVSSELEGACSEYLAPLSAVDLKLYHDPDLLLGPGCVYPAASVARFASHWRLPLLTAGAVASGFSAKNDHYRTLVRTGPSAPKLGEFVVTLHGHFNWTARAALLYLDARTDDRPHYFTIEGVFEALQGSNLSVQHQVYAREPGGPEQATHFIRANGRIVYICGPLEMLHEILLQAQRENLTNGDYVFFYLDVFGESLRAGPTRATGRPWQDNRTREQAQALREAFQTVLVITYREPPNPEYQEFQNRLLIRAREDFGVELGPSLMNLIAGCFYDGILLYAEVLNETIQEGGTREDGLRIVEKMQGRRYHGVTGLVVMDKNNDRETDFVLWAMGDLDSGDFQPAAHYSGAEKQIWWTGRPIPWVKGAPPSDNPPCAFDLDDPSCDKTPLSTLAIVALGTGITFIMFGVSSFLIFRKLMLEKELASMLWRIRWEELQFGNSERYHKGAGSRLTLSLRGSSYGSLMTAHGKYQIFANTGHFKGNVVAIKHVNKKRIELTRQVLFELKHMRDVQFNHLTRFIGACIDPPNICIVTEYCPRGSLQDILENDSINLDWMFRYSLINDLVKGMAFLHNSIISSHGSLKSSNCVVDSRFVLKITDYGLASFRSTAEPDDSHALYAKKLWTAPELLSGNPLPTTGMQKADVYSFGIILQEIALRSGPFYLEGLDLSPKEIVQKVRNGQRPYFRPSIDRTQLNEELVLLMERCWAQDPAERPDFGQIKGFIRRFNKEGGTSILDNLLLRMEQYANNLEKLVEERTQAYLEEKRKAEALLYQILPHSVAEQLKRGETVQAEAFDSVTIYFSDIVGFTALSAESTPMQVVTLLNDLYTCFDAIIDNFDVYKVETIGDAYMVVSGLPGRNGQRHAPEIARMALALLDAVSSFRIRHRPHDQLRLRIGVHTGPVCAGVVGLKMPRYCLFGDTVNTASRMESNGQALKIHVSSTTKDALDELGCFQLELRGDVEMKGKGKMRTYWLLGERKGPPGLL
Procedure, shortened: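 Luminescence from a genetically encoded cGMP luciferase biosensor in hNpr2-expressing HEK293 cells is read before and 20 min after adding 1 nM hNppC. Test compounds, in interplate 1:5 titrations, are added 30-50 min ahead of the agonist.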

[4] = NS1 protein of Zika virus - qHTS assay to identify small molecule inhibitors in human HEK 293 cells (AID 1347053); note: series mostly up to about 46 µM; nearly all actives have a fitted effect of over 55% in size
Procedure, shortened: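 Compound-treated (1 h pre-infection) HEK 293 cells infected with ZIKV MR766, MOI = 0.5; after 24 h at 37 C, NS1 read by TR-FRET; data normalized to uninfected and infected controls.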

[5] = Natriuretic polypeptide receptor (hNpr1) antagonism - Pilot counterscreen GloSensor control cell line (AID 1347045; calls by dose curve; note: series mostly up to about 38 µM)
Procedure, shortened: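 Control counterscreen: luciferase cGMP-biosensor HEK293 cells (no Npr1) received compound for 30 min at room temperature after GloSensor substrate loading. Luminescence was measured before and 20 min after soluble guanylyl cyclase activation by 50 uM nitroprusside.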

[6] = target: T1, Tyrosine-protein phosphatase non-receptor type substrate 1 (Homo sapiens) + Leukocyte surface antigen CD47 (Homo sapiens) (UniProt P78324+Q08722); assay: CD47-SIRPalpha protein protein interaction - LANCE assay qHTS validation (AID 1347057; active = well fitted curve in the direction sought with a large enough effect in the signal ratio, with a control signal flat, not every such curve was filed as active; the % refers to the signal ratio; note: series mostly up to about 38 µM)
T1 sequence (P78324 whole entry, looked up, the tested form may be a part): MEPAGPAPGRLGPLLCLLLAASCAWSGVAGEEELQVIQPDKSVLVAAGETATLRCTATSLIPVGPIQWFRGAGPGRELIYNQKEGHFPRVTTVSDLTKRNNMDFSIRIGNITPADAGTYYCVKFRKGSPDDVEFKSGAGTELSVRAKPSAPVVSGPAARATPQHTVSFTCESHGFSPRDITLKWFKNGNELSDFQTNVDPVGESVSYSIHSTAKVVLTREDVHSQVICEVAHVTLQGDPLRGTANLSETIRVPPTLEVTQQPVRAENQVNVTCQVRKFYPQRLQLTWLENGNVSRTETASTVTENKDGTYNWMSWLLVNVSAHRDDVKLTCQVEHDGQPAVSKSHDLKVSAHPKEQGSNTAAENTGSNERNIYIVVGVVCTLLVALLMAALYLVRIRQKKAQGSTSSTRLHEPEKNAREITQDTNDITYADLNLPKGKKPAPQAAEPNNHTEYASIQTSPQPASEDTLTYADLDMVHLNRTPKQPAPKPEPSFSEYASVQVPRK
T1 sequence (Q08722 whole entry, looked up, the tested form may be a part): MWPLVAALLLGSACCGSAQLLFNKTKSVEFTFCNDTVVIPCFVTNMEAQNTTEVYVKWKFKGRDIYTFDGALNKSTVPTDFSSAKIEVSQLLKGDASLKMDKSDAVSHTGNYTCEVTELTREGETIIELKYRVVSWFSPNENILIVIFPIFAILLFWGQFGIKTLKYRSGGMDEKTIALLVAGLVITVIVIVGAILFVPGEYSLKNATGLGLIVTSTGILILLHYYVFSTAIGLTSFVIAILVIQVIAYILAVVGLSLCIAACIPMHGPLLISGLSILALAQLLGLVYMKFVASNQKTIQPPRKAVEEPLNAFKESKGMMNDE
Procedure, shortened: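 Inhibition of soluble CD47/SIRPalpha ectodomain association by titrated compounds, measured as 665/615 nm time-resolved FRET ratio after sequential 30 min room-temperature incubations.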

[7] = target: T1, Tyrosine-protein phosphatase non-receptor type substrate 1 (Homo sapiens) + Leukocyte surface antigen CD47 (Homo sapiens); assay: CD47-SIRPalpha protein protein interaction - Alpha assay qHTS validation (AID 1347059);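 note: bead proximity luminescence from CD47 binding SIRPalpha after compound preincubation with SIRPalpha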
Procedure, shortened: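 SIRPalpha-biotin 25 nM + cpd, 30 min RT, dark; add CD47-His 12.5 nM, 30 min; add Ni-NTA/SAV beads 10 ug/mL, 30 min; AlphaScreen. Buffer PBS pH 7.4 + 0.05% IGEPAL CA-630. Non-biotinylated SIRPalpha as control inhibitor.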

For `CC1CCC(C(=O)N(c2cc(C#CC(C)(C)C)sc2C(=O)O)C2CCC(O)CC2)CC1` (stereo not given), the Potency [1] was “inactive”.
For `Cc1cccc(C)c1OCC(C)N` (stereo not given), the Potency [1] was “inactive”, the outcome [2] was “inactive” and the outcome [3] was “inactive”. The Potency [4] was “inactive”.
In the case of `N[C@H](CSC(c1ccccc1)(c1ccccc1)c1ccccc1)C(=O)O`, the Potency [1] was “inactive”.
With `Cc1cc(OCCCc2c(C(=O)O)n(Cc3cccnc3)c3c(-c4c(COc5ccc(N6CCN([S+](C)(=O)[O-])CC6)cc5)nn(C)c4C)cccc23)cc(C)c1Cl` the Potency [1] was “inactive”.
In the case of `CCn1cc(C(=O)O)c(=O)c2ccc(C)nc21`, the Potency [1] was “inactive”, the Potency [5] was “inactive” and the outcome [2] was “inactive”. For the same molecule, the outcome [3] was “inactive”, the Potency [4] was “inactive” and the outcome [6] was “inactive”. For the same molecule, the outcome [7] was “inactive”.
With `CCS(=O)(=O)N1CC(CC#N)(n2cc(-c3ncnc4[nH]ccc34)cn2)C1` the Potency [1] was “inactive”.
In the case of `O=c1cc(-c2ccc(O)cc2)oc2cc(O)cc(O)c12`, the Potency [1] was “inactive”, the outcome [2] was “inactive” and the outcome [3] was “inactive”. The outcome [6] was “inactive” and the outcome [7] was “inactive”.
With `CO[C@H]1C(=O)[C@]2(C)[C@@H](OC)C[C@H]3OC[C@@]3(OC(C)=O)[C@H]2[C@H](OC(=O)c2ccccc2)[C@]2(O)C[C@H](OC(=O)[C@H](O)[C@@H](NC(=O)OC(C)(C)C)c3ccccc3)C(C)=C1C2(C)C` the Potency [1] was 0.001 µM (active).
For `COC(=O)C1=CO[C@@H](O)[C@@H]2C(CO)=CC[C@@H]12`, the Potency [1] was “inactive”.
With `NCCS` the Potency [1] was “inactive”, the Potency [5] was “inactive” and the outcome [2] was “inactive”. For the same molecule, the outcome [3] was “inactive”, the Potency [4] was “inactive” and the outcome [6] was “inactive”. The outcome [7] was “inactive”.
For `COc1cc(O)c2c(c1)C(=O)c1cc(C)cc(O)c1C2=O`, the Potency [1] was “inactive”.
In the case of `C[C@H](NC(=O)c1sccc1OCc1ccc(Cl)cc1)c1ccccc1`, the Potency [1] was 14.8 µM (active).
For `CCN(CC)C(=O)c1ccc(O)c(OC)c1`, the Potency [1] was “inactive”, the Potency [5] was “inactive” and the outcome [2] was “inactive”. The outcome [3] was “inactive”, the Potency [4] was “inactive” and the outcome [6] was “inactive”. The outcome [7] was “inactive”.
For `Cn1c(N2CCCCS2(=O)=O)nc(C(=O)NCc2ccc(F)cc2)c(O)c1=O`, the Potency [1] was “inactive”.
For `CCCCC1C(=O)N(c2ccccc2)N(c2ccccc2)C1=O`, the Potency [1] was “inactive”, the outcome [2] was “inactive” and the outcome [3] was “inactive”. The Potency [4] was “inactive”.
With `CN1C[C@H]2c3ccccc3Oc3ccc(Cl)cc3[C@@H]2C1` the Potency [1] was “inactive”.
With `O=C(O)C=Cc1ccc(O)c(O)c1` the Potency [1] was “inactive”.
With `COC(=O)[C@@H]1[C@H]2C[C@H]3c4[nH]c5ccccc5c4CCN3C[C@@H]2CC[C@@H]1O` the Potency [1] was “inactive”, the outcome [2] was “inactive” and the outcome [3] was “inactive”. For the same molecule, the Potency [4] was “inactive”.
For `CNC(=O)c1ccccc1Sc1ccc2c(C=Cc3ccccn3)n[nH]c2c1`, the Potency [1] was 4.18 µM (active).
For `NC(=O)NN=Cc1ccc([N+](=O)[O-])o1`, the Potency [1] was “inactive”.
With `COc1ccccc1N1CCN(CCCNc2cc(=O)n(C)c(=O)n2C)CC1` the Potency [1] was “inactive”, the Potency [5] was “inactive” and the outcome [2] was “inactive”. For the same molecule, the outcome [3] was “inactive”, the Potency [4] was “inactive” and the outcome [6] was “inactive”. The outcome [7] was “inactive”.
With `O=C1NC(=O)C(c2ccccc2)(c2ccccc2)N1` the Potency [1] was “inactive”, the Potency [5] was “inactive” and the outcome [2] was “inactive”. For the same molecule, the outcome [3] was “inactive”, the outcome [6] was “inactive” and the outcome [7] was “inactive”.
With `CC(=O)c1ccc(S(=O)(=O)NC(=O)NC2CCCCC2)cc1` the Potency [1] was “inactive”, the Potency [5] was “inactive” and the outcome [2] was “inactive”. For the same molecule, the outcome [3] was “inactive”, the Potency [4] was “inactive” and the outcome [6] was “inactive”. For the same molecule, the outcome [7] was “inactive”.
With `CCCNC(=O)NS(=O)(=O)c1ccc(Cl)cc1` the Potency [1] was “inactive”, the Potency [5] was “inactive” and the outcome [2] was “inactive”. The outcome [3] was “inactive”, the Potency [4] was “inactive” and the outcome [6] was “inactive”. For the same molecule, the outcome [7] was “inactive”.
In the case of `COCCCCC(=NOCCN)c1ccc(C(F)(F)F)cc1`, the Potency [1] was 20.9 µM (active).
In the case of `Cc1ccc(C(=O)Nc2cccc(C(F)(F)F)c2)cc1Nc1nc(-c2cccnc2)nc2c1cnn2C`, the Potency [1] was “inactive”.
For `O=C(NC1CCOCC1)c1ccc(-c2cc(-c3cn[nH]c3-c3ccccn3)ccn2)cc1`, the Potency [1] was “inactive”.
For `CN(C)CCC(c1ccccc1)c1ccccn1` (stereo not given), the Potency [1] was “inactive”, the Potency [5] was “inactive” and the outcome [2] was “inactive”. For the same molecule, the outcome [3] was “inactive”, the outcome [6] was “inactive” and the outcome [7] was “inactive”.
With `CC(=O)N[C@@H](CS)C(=O)O` the Potency [1] was “inactive”, the Potency [5] was “inactive” and the outcome [2] was “inactive”. For the same molecule, the outcome [3] was “inactive”, the Potency [4] was “inactive” and the outcome [6] was “inactive”. The outcome [7] was “inactive”.
For `CN(C)c1cc(NC(=O)CNC(C)(C)C)c(O)c2c1C[C@@H]1C[C@H]3[C@H](N(C)C)C(=O)C(C(N)=O)=C(O)[C@@]3(O)C(=O)C1=C2O`, the Potency [1] was “inactive”.
For `COc1cc(Nc2ncc(F)c(Nc3ccc4c(n3)NC(=O)C(C)(C)O4)n2)cc(OC)c1OC`, the Potency [1] was 2.59 µM (active) and 18.4 µM (active) and inactive.
In the case of `O=C(NCc1ccncc1)C12C[C@H]3C[C@@H](C1)CC(c1ccc(Cl)cc1)(C3)C2`, the Potency [1] was “inactive”.
With `COC(=O)N[C@H](C(=O)N1CCC[C@@H]1c1ncc(-c2ccc(-c3ccc(-c4cnc([C@@H]5CCCN5C(=O)[C@@H](NC(=O)OC)C(C)C)[nH]4)cc3)cc2)[nH]1)C(C)C` the Potency [1] was “inactive”.
With `O=C(NCCN1CCOCC1)c1ccc(Cl)cc1` the Potency [1] was “inactive”, the Potency [5] was “inactive” and the outcome [2] was “inactive”. For the same molecule, the outcome [3] was “inactive”, the Potency [4] was “inactive” and the outcome [6] was “inactive”. For the same molecule, the outcome [7] was “inactive”.
